Experimental data from PubChem BioAssay (NCATS).
Values joined by “and” are separate entries in the source; they are usually repeats but may differ in a detail not shown here. Equal values may be shown once. Values without a mark were called inactive. Results filed as inconclusive are left out. Where a call stands in place of a potency, no number is given. Active and inactive are the calls of the source. Unless noted, calls come from the whole dose curve; as a rule, active = well fitted curve in the direction sought with a large enough effect; inconclusive = small, poorly fitted or top-dose-only effect, or another doubt; inactive = no such curve, though single readings can be large; an effect the other way counts as inactive or inconclusive. Peptide text beside a SMILES is read from it.

Experiments:
Es-2 = assay: Primary qHTS to identify gynecologic anti-cancer compounds using libraries of approved drugs and bioactive compounds (AID 1345084); settings: Gynecologic cancer cell panel viability, ATPlite luminescence, 48 h; series mostly up to 57.5 µM; note: nearly all actives have a fitted effect of over 55% in size; note: potency is the fitted concentration of half-maximal effect
In short: (§1)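 Luminescence from the ATPlite ATP-monitoring reagent indicates viable cell number; lower signal means cytotoxicity. Cells received compound 16 h after seeding and were exposed for 48 h across five concentrations.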

HeLa = assay: as above; settings: Gynecologic cancer cell panel viability, ATPlite luminescence, 48 h; series mostly up to 57.5 µM
In short: as §1

Hek293T = assay: as above; settings: Gynecologic cancer cell panel viability, ATPlite luminescence, 48 h, control line for the selectivity index; series mostly up to 57.5 µM
In short: as §1

JEG-3 = assay: as above; settings: Gynecologic cancer cell panel viability, ATPlite luminescence, 48 h; series mostly up to 57.5 µM
In short: as §1

OV90 = assay: as above; settings: Gynecologic cancer cell panel viability, ATPlite luminescence, 48 h; series mostly up to 57.5 µM
In short: as §1

PA-1 = assay: as above; settings: Gynecologic cancer cell panel viability, ATPlite luminescence, 48 h; series mostly up to 57.5 µM
In short: as §1

Tov-21-G = assay: as above; settings: Gynecologic cancer cell panel viability, ATPlite luminescence, 48 h; series mostly up to 57.5 µM
In short: as §1

Tov112D = assay: as above; settings: Gynecologic cancer cell panel viability, ATPlite luminescence, 48 h; series mostly up to 57.5 µM
In short: as §1

[1] = Drug repurposing screens with cells derived from glioblastoma tumor samples (AID 1345199); settings: GBM patient neurospheres viability, ATP luminescence, 48 h; note: nearly all actives have a fitted effect of over 40% in size; note: potency is the fitted concentration of half-maximal effect
In short: (§2)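 Primary testing used CD133+ neurospheres from four GBM patients, seven concentrations, 48 h exposure and ATP-based viability; confirmation added three slower-growing patient lines.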

astro = assay: as above; settings: viability, ATP luminescence, 48 h; series mostly up to 45.9 µM
In short: as §2

SKOV3 = assay: Primary qHTS to identify gynecologic anti-cancer compounds using libraries of approved drugs and bioactive compounds (AID 1345084); settings: Gynecologic cancer cell panel viability, ATPlite luminescence, 48 h; series mostly up to 57.5 µM; note: nearly all actives have a fitted effect of over 55% in size; note: potency is the fitted concentration of half-maximal effect
In short: as §1

[2] = biological target: Nuclear receptor subfamily 1 group I member 2 (Rattus norvegicus) (UniProt Q9R1A7); assay: qHTS assay for small molecule activators of the rat pregnane X receptor (rPXR) signaling pathway (AID 651751; call rule not given here); settings: rPXR reporter cells, luciferase (One-Glo), 24 h
[3] = qHTS assay for small molecule activators of the human pregnane X receptor (PXR) signaling pathway (AID 720659; call rule not given here)
[4] = qHTS assay to identify inhibitors of the type 1 interferon - major histocompatibility complex class I in skeletal muscle: Counter screen cell viability and HiBit confirmation (AID 1347412); settings: iHSKM muscle cells + IFN-b, HiBiT or CellTiter-Glo, 24 h, at 45.9 µM (top of the series); note: nearly all actives have a fitted effect of over 60% in size
In short: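 Luminescence read-out: Nano-Glo HiBiT lytic signal from C-terminally HiBiT-tagged HLA-B in CRISPR-edited human myoblasts, plus CellTiter Glo ATP as viability counter screen. IFN-beta 4.0 ng/ml; 24 hrs treatment at 37 C, 5% CO2.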

[5] = at 45.9 µM (top of the series), tumour line B
[6] = at 45.9 µM (top of the series), tumour line D
[7] = at 46.1 µM (top of the series), tumour line C
[8] = at 20 µM (top of the series), tumour line C
[9] = at 21.2 µM (top of the series), tumour line B
[10] = at 46 µM (top of the series), tumour line A

Sequence of Nuclear receptor subfamily 1 group I member 2 (Rattus norvegicus) (Q9R1A7 whole entry, looked up): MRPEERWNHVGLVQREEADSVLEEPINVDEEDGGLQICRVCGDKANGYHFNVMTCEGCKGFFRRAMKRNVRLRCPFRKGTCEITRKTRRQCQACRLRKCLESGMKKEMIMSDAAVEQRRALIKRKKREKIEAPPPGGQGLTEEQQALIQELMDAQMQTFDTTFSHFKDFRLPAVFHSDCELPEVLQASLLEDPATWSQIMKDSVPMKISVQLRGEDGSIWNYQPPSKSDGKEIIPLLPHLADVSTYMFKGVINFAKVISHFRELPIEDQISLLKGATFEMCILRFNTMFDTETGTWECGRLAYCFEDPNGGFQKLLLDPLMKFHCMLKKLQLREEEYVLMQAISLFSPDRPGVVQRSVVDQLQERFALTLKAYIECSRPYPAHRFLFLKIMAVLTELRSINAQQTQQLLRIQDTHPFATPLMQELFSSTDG

CCC1=C(C)CN(C(=O)NCCc2ccc(S(=O)(=O)NC(=O)NC3CCC(C)CC3)cc2)C1=O (stereo not given)
Potency (Es-2): inactive | Potency (HeLa): inactive | Potency (Hek293T): inactive | Potency (JEG-3): inactive | Potency (OV90): inactive | Potency (PA-1): inactive | Potency (Tov-21-G): inactive | Potency (Tov112D): inactive | activity, negative = cell killing [1, 5]: 4.42% | activity, negative = cell killing [1, 6]: -28.4% | activity, negative = cell killing [1, 7]: -8.33% | Potency (astro): inactive

COC(=O)[C@H](Cc1ccccc1)NC(=O)[C@@H](N)CC(=O)O (H-Asp-Phe-OMe)
Potency (Es-2): inactive | Potency (HeLa): inactive | Potency (Hek293T): inactive | Potency (JEG-3): inactive | Potency (OV90): inactive | Potency (PA-1): inactive | Potency (SKOV3): inactive | Potency (Tov-21-G): inactive | Potency (Tov112D): inactive | activity, negative = cell killing [1, 5]: -10.7% and -0.538% | activity, negative = cell killing [1, 6]: -6.33% and -21.9% | activity, negative = cell killing [1, 7]: -19.7% and -4.06% | Potency (astro): inactive | max response [2]: -0.463% and 3.11%

Cc1cccc(C)c1OCC(=O)N[C@@H](Cc1ccccc1)[C@@H](O)C[C@H](Cc1ccccc1)NC(=O)[C@H](C(C)C)N1CCCNC1=O
Potency (Es-2): inactive | Potency (HeLa): inactive | Potency (Hek293T): inactive | Potency (JEG-3): inactive | Potency (OV90): inactive | Potency (PA-1): inactive | Potency (SKOV3): inactive | Potency (Tov-21-G): inactive | Potency (Tov112D): inactive | Potency (astro): inactive

O=C(c1ccccc1)c1ccc2n1CCC2C(=O)O (stereo not given)
Potency (Es-2): inactive | Potency (HeLa): inactive | Potency (Hek293T): inactive | Potency (JEG-3): inactive | Potency (OV90): inactive | Potency (PA-1): inactive | Potency (Tov-21-G): inactive | Potency (Tov112D): inactive | activity, negative = cell killing [1, 8]: 0.506% | activity, negative = cell killing [1, 9]: -13.1% | activity, negative = cell killing ([1]; at 21.2 µM (top of the series), tumour line D): -2.23% | activity, negative = cell killing ([1]; at 21.3 µM (top of the series), tumour line A): -11% | activity, negative = cell killing [1, 5]: -9.76% | activity, negative = cell killing [1, 6]: -4.33% | activity, negative = cell killing [1, 7]: -1.4% | Potency (astro): inactive

NS(=O)(=O)c1cc(C(=O)O)c(NCc2ccco2)cc1Cl
Potency (Es-2): inactive | Potency (HeLa): inactive | Potency (Hek293T): inactive | Potency (JEG-3): inactive | Potency (OV90): inactive | Potency (PA-1): inactive | Potency (SKOV3): inactive | Potency (Tov-21-G): inactive | Potency (Tov112D): inactive | activity, negative = cell killing [1, 5]: -8.22% | activity, negative = cell killing [1, 6]: -18.4% | activity, negative = cell killing [1, 7]: 5.25% | Potency (astro): inactive | max response [2]: 7.06% and 0.0174% | outcome [3]: inactive

CCCCC(CC)COC(=O)C(C#N)=C(c1ccccc1)c1ccccc1 (stereo not given)
Potency (Es-2): inactive | Potency (HeLa): inactive | Potency (Hek293T): inactive | Potency (JEG-3): inactive | Potency (OV90): inactive | Potency (PA-1): inactive | Potency (SKOV3): inactive | Potency (Tov-21-G): inactive | Potency (Tov112D): inactive | activity, negative = cell killing [1, 7]: -18.1% | Potency ([1]; tumour line A): 7.08 µM (active) | Potency ([1]; tumour line D): 10 µM (active) | Potency (astro): inactive

Oc1ccc(OCc2ccccc2)cc1
Potency (Es-2): inactive | Potency (HeLa): inactive | Potency (Hek293T): inactive | Potency (JEG-3): inactive | Potency (OV90): inactive | Potency (PA-1): inactive | Potency (SKOV3): inactive | Potency (Tov-21-G): inactive | Potency (Tov112D): inactive | activity, negative = cell killing [1, 8]: 4.55% | activity, negative = cell killing [1, 9]: -21.3% | Potency (astro): inactive

Nc1cc(C(Cl)=C(Cl)Cl)c(S(N)(=O)=O)cc1S(N)(=O)=O
Potency (Es-2): inactive | Potency (HeLa): inactive | Potency (Hek293T): inactive | Potency (JEG-3): inactive | Potency (OV90): inactive | Potency (PA-1): inactive | Potency (SKOV3): inactive | Potency (Tov-21-G): inactive | Potency (Tov112D): inactive | Potency (astro): inactive

CCc1nc(N)nc(N)c1-c1ccc(Cl)cc1
Potency (Es-2): 4.47 µM (active) | Potency (HeLa): 14.1 µM (active) | Potency (Hek293T): 7.94 µM (active) | Potency (JEG-3): inactive | Potency (OV90): 7.94 µM (active) | Potency (PA-1): 7.94 µM (active) | Potency (SKOV3): inactive | Potency (Tov-21-G): 3.16 µM (active) | Potency (Tov112D): 14.1 µM (active) | Potency (astro): inactive

CCC[C@@H]1C[C@@H](C(=O)N[C@@H]([C@H]2O[C@H](SC)[C@H](O)[C@@H](O)[C@H]2O)[C@@H](C)O)N(C)C1
Potency (Es-2): inactive | Potency (HeLa): inactive | Potency (Hek293T): inactive | Potency (JEG-3): inactive | Potency (OV90): inactive | Potency (PA-1): inactive | Potency (Tov-21-G): inactive | Potency (Tov112D): inactive | activity, negative = cell killing [1, 5]: -4.01% | activity, negative = cell killing [1, 6]: 5.06% | activity, negative = cell killing [1, 10]: -2.05% | activity, negative = cell killing [1, 7]: 3.06% | Potency (astro): inactive

CS(=O)(=O)OCCCCOS(C)(=O)=O
Potency (Es-2): inactive | Potency (HeLa): inactive | Potency (Hek293T): inactive | Potency (JEG-3): inactive | Potency (OV90): inactive | Potency (PA-1): inactive | Potency (Tov-21-G): inactive | Potency (Tov112D): inactive | activity, negative = cell killing [1, 5]: -4.65% | activity, negative = cell killing [1, 6]: -5.18% | activity, negative = cell killing [1, 10]: -16.3% | activity, negative = cell killing [1, 7]: -0.778% | Potency (astro): inactive | max response [2]: 1.78% and 1.87% and -0.923%

CN(C)C(=O)COC(=O)Cc1ccc(OC(=O)c2ccc(N=C(N)N)cc2)cc1
Potency (Es-2): inactive | Potency (HeLa): inactive | Potency (Hek293T): inactive | Potency (JEG-3): inactive | Potency (OV90): inactive | Potency (PA-1): inactive | Potency (Tov-21-G): inactive | Potency (Tov112D): inactive | activity, negative = cell killing [1, 5]: -12.3% | activity, negative = cell killing [1, 6]: 2.44% | activity, negative = cell killing [1, 7]: -19.5% | Potency (astro): inactive

Clc1ccc(C(Cn2ccnc2)OCc2ccc(Sc3ccccc3)cc2)c(Cl)c1 (stereo not given)
Potency (Es-2): inactive | Potency (HeLa): inactive | Potency (Hek293T): inactive | Potency (JEG-3): inactive | Potency (OV90): inactive | Potency (PA-1): inactive | Potency (SKOV3): inactive | Potency (Tov-21-G): inactive | Potency (Tov112D): inactive | activity change, negative = inhibition ([4]; HiBiT): -10.3% | activity change, negative = inhibition ([4]; Viability): -8.18%

O=C(O)CCNC(=O)c1ccc(N=Nc2ccc(O)c(C(=O)O)c2)cc1
Potency (Es-2): inactive | Potency (HeLa): inactive | Potency (Hek293T): inactive | Potency (JEG-3): inactive | Potency (OV90): inactive | Potency (PA-1): inactive | Potency (Tov-21-G): inactive | Potency (Tov112D): inactive | activity, negative = cell killing [1, 5]: -6.99% | activity, negative = cell killing [1, 6]: -11.2% | activity, negative = cell killing [1, 10]: -28% | activity, negative = cell killing [1, 7]: -6.53% | Potency (astro): inactive
